Mtb FBA inh = Mtb FBA enzyme inhibitors, primary screen, biochemical, fluorescence, strain H37Rv. 2.3% of 360,000 active. inhibition, % at 1 µM. AID 588726, 2011. Fructose-bisphosphate aldolase (Mycobacterium tuberculosis (strain ATCC 25618 / H37Rv)), …. purified M. tuberculosis FBA, fluorescence read-out; in the data active = inhibition above about 27%
Target sequence (P9WQA3 whole entry, looked up): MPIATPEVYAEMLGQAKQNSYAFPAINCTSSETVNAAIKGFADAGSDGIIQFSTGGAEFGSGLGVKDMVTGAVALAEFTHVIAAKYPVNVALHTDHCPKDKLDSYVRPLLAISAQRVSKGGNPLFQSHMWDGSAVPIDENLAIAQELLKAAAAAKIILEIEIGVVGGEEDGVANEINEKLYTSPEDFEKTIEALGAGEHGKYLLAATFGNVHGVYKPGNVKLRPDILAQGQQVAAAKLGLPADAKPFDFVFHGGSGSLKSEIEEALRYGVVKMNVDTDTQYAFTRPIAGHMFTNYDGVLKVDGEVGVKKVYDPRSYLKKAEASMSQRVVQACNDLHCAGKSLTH
3CLpro inhibitor = SARS-CoV 3CLpro protease inhibitors, primary screen, biochemical, quenched FRET; Replicase polyprotein 1ab (Severe acute respiratory syndrome coronavirus), P0C6X7; recombinant SARS-CoV 3CLpro, quenched FRET peptide cleavage; inhibition, % at 6 µM; 0.14% of 290,000 active; AID 1706, 2009; in the data active = inhibition above about 12%
GDH-TPI counter = GDH-TPI coupling enzyme inhibitors, primary screen, artefact control for M. tuberculosis FBA inhibitor project, biochemical, absorbance, full deck | GDH-TPI coupled enzyme counterscreen, NADH absorbance | inhibition, % at 4.8 µM | 1.2% of 360,000 active | AID 588335, 2011; in the data active = inhibition above about 30%
FadD28 binding = inhibitors of FadD28 bisubstrate probe binding, primary screen, biochemical, fluorescence polarization, single point; inhibition, % at 12.5 µM; AID 588549, 2011; Mycobacterium tuberculosis FadD28 fatty-acid-AMP ligase; 0.22% of 360,000 active; in the data active = inhibition above about 8.5%, passing the limit was not always enough
Mtb BioA inh = M. tuberculosis BioA enzyme inhibitors, primary screen, biochemical, plate reader, single point, HTS; 7,8-diaminopelargonic acid synthase BioA (Mycobacterium tuberculosis); purified M. tuberculosis BioA enzyme; inhibition, % at 9.99 µM; 0.096% of 360,000 active; AID 602481, 2012; in the data active = inhibition above about 40%
Of the large screens only hits and unclear results are named; the others gave an inactive call. This is a sample that favours compounds with a hit; in the whole collection about 3.1% have one here.

O=C(Nc1ccc(C(=O)O)cc1)/C(=C\C=C\c1ccccc1)NC(=O)c1ccc(Br)cc1	GDH-TPI counter 31
O=C(Nc1ccc(C(=O)O)cc1)/C(=C\c1ccc2c(c1)OCO2)NC(=O)c1ccccc1	GDH-TPI counter 36
COc1ccccc1C1c2[nH]c3ccccc3c2CCN1Cc1ccc(NC(C)=O)s1 (stereo not given)	GDH-TPI counter 32
O=C1OCCN1C(=O)[C@H]1[C@H](c2ccc(F)cc2)C(c2ccccc2)=NN1c1ccccc1	none (no result: 3CLpro inhibitor)
O=C(NC(=S)Nc1cc([N+](=O)[O-])ccc1O)c1ccc2c(c1)OCO2	FadD28 binding 13
Cc1ccc(C)c(-n2c(=O)c(C#N)cc3c(=O)n4ccccc4nc32)c1	Mtb FBA inh 133 (no result: Mtb BioA inh)
C[C@H]1CN([C@@H](C)CO)S(=O)(=O)c2ccc(-c3cccnc3)cc2O[C@H]1CN(C)Cc1cccnc1	none (no result: Mtb FBA inh, 3CLpro inhibitor, GDH-TPI counter, FadD28 binding)
CC(C)c1ccc2[nH]c3c(c2c1)CCC/C3=N\NC(=O)c1ccncc1	none
COc1ccc(/C=C2\SC(=O)N(CC(=O)NCCCn3ccnc3)C2=O)cc1	GDH-TPI counter 43
O=C(COC(=O)c1cc(-c2cccs2)nc2ccccc12)NCc1ccco1	Mtb FBA inh 45 (no result: Mtb BioA inh)
CCCc1[nH]c(=O)c(C#N)c2c1COC(C)(C)C2	none
CCN1CCN(c2nc3ccccc3n3cnnc23)CC1	GDH-TPI counter 32 (no result: Mtb BioA inh)
Cc1nc(Nc2ccc(S(N)(=O)=O)cc2)sc1C(=O)Nc1ccccc1	GDH-TPI counter 35 (no result: Mtb BioA inh)
CC(=O)c1ccc(N2CCN(C(=O)C3CCN(S(=O)(=O)c4ccc(F)cc4)CC3)CC2)cc1	none (no result: 3CLpro inhibitor)
CNc1nc(-c2ccc3c(c2)CCN3C(=O)c2cccc(F)c2)cs1	GDH-TPI counter 31 (no result: Mtb BioA inh)
Cc1nn(-c2ccccc2)c2nc(-c3cccs3)cc(C(=O)NN)c12	none (no result: Mtb BioA inh)
O=c1[nH]c(/C=C\c2ccc(O)c(O)c2)nc(O)c1[N+](=O)[O-]	none
O=c1[nH]ncc(N/N=C\c2cccnc2)c1Cl	GDH-TPI counter 43 (no result: Mtb BioA inh)
C=CCn1c(-c2ccccc2)nc2nc3ccccc3nc21	Mtb FBA inh 126, GDH-TPI counter 39
COC(=O)c1c[nH]c(=O)c2ccccc12	none (no result: Mtb BioA inh)
C(=N\n1cncn1)/c1ccc(N2CCOCC2)cc1	GDH-TPI counter 46
N#Cc1nc(-c2ccc(OCc3ccccc3)cc2)oc1NCCN1CCOCC1	none (no result: Mtb FBA inh, GDH-TPI counter, FadD28 binding, Mtb BioA inh)
CS(=O)(=O)N1CCCCN2[C@@H](CO)[C@H](c3ccc(C#Cc4ccccn4)cc3)[C@@H]2C1	none (no result: Mtb FBA inh, 3CLpro inhibitor, GDH-TPI counter, FadD28 binding)
CCOc1cc(/C=N/NC(=O)c2cc3c(ccc4ccccc43)o2)ccc1O	GDH-TPI counter 44
O=C(COc1ccc2c(c1)oc(=O)c1ccccc12)N[C@@H](Cc1ccccc1)C(=O)O	Mtb FBA inh 115
C[C@@H]1CN([C@H](C)CO)C(=O)c2cccc(NC(=O)c3cnccn3)c2O[C@H]1CN(C)Cc1ccc2c(c1)OCO2	none (no result: Mtb FBA inh, 3CLpro inhibitor, GDH-TPI counter, FadD28 binding)
CCCC#Cc1cnc2c(c1)C(=O)N([C@H](C)CO)C[C@@H](C)[C@@H](CN(C)C(=O)CCN1CCCCC1)O2	none (no result: Mtb FBA inh, 3CLpro inhibitor, GDH-TPI counter, FadD28 binding)
COCCn1c(C)cc(/C=N/NC(=O)c2cccnc2)c1C	none (no result: Mtb BioA inh)
O=C1c2cc(O)c(O)cc2OC(c2ccc(O)c(O)c2)C1O (stereo not given)	GDH-TPI counter 32 (no result: 3CLpro inhibitor, Mtb BioA inh)
CC(C)n1cnc2c(Nc3ccc(F)c(Cl)c3)nc(NCCO)nc21	none
CCOc1ccc(/C=C/C(O)=C2/C(=O)NC3(C)CC2c2ccccc2O3)cc1OC (stereo not given)	none
C[C@@H]1CN([C@@H](C)CO)C(=O)c2cc(NC(=O)CCCN(C)C)ccc2O[C@@H](C)CCCCO[C@@H]1CN(C)C(=O)Nc1ccccc1	none (no result: Mtb FBA inh, 3CLpro inhibitor, GDH-TPI counter, FadD28 binding)
COc1ccc(/C=N/Nc2ncc(C(F)(F)F)cc2Cl)cc1OC	GDH-TPI counter 41 (no result: Mtb BioA inh)
C[C@@H]1CN([C@@H](C)CO)C(=O)Cc2cc(NC(=O)Nc3cccc4ccccc34)ccc2O[C@H]1CN(C)Cc1ccc(C(=O)O)cc1	none (no result: Mtb FBA inh, 3CLpro inhibitor, GDH-TPI counter, FadD28 binding)
